Values of other authors, collected in article PMC11062922 (Nature Chemical Biology, 2023).

Legend:
[1] = system: AMPK-alpha1
[2] = system: AMPK-alpha2
[3] = system: BLK
[4] = system: CIT
[5] = system: CLK1
[6] = system: CLK2
[7] = system: CSNK2A1
[8] = system: CSNK2A2
[9] = system: DDR1
[10] = system: DDR2
[11] = system: DYRK1A
[12] = system: DYRK1B
[13] = system: EPHB1
[14] = system: FLT3-autoinhibited
[15] = system: FLT3
[16] = system: GCN2(Kin.Dom.2,S808G)
[17] = system: HIPK1
[18] = system: INSRR
[19] = system: JAK1(JH2domain-pseudokinase)
[20] = system: JAK2(JH1domain-catalytic)
[21] = system: KIT
[22] = system: LCK
[23] = system: MAP3K4
[24] = system: MEK5
[25] = system: MERTK
[26] = system: MLK1
[27] = system: MLK2
[28] = system: MLK3
[29] = system: NEK11
[30] = system: NEK2
[31] = system: NEK3
[32] = system: NEK5
[33] = system: NEK6
[34] = system: NEK7
[35] = system: NEK9
[36] = system: PAK3
[37] = system: PIP5K1C
[38] = system: PIP5K2C
[39] = system: PKAC-beta
[40] = system: RSK1(Kin.Dom.1-N-terminal)
[41] = system: RSK3(Kin.Dom.1-N-terminal)
[42] = system: SLK
[43] = system: SRC
[44] = system: STK16
[45] = system: SYK
[46] = system: TBK1
[47] = system: TYK2(JH2domain-pseudokinase)
[48] = system: ULK2
[49] = system: WEE2

Measured: KINOMEScan

COc1cc(Nc2ncc3c(C)nc(-c4cc5ccccc5[nH]4)n3n2)cc(OC)c1OC [GW869516X]
active: [1] 89% | [2] 61% | [3] 60% | [4] 100% | [5] 88% | [6] 75% | [7] 96.4% | [8] 99.7% | [9] 52% | [10] 52% | [11] 85% | [12] 81% | [13] 58% | [14] 75% | [15] 96.3% | [16] 88% | [17] 79% | [18] 53% | [19] 98.5% | [20] 54% | [21] 72% | [22] 71% | [23] 52% | [24] 78% | [25] 56% | [26] 93.8% | [27] 89% | [28] 87% | [29] 86% | [30] 70% | [31] 89% | [32] 99% | [33] 99.6% | [34] 99.7% | [35] 90% | [36] 69% | [37] 89% | [38] 90.3% | [39] 51% | [40] 91.7% | [41] 66% | [42] 63% | [43] 90.1% | [44] 86% | [45] 53% | [46] 58% | [47] 82% | [48] 51% | [49] 85%
